In PubChem BioAssay (NCATS):
Records with an inconclusive call do not appear. A number with no mark means an inactive call. Activity calls are given as the source filed them. Calls come from the whole dose curve; as a rule, active = well fitted cell-killing curve with a large enough effect; inconclusive = small, poorly fitted or top-dose-only effect, or effect the other way; inactive = no such curve, though single readings can be large or run the other way.

How the values were obtained:
[1] = Viability qHTS for spleen associated tyrosine kinase inhibitor (SYKi) naive MV4-11 cells (AID 1963823); conditions: MV4-11 AML viability, CellTiter-Glo luminescence, 72 h; series mostly up to 45 µM; note: nearly all actives have a fitted effect of over 40% in size
Method in brief: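 SYKi-naive MV4-11 AML cells, 500 per well, were exposed to library compounds for 72 hr at 37 C, 5% CO2. Viability was then read by CellTiter-Glo luminescence after 10 min at room temperature.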

[2] = Viability qHTS for spleen associated tyrosine kinase inhibitor (SYKi) drug resistant MV4-11 cells (AID 1963824); conditions: SYKi-resistant MV4-11 viability, CellTiter-Glo, 72 h; series mostly up to 45 µM; note: nearly all actives have a fitted effect of over 35% in size
Method in brief: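 CellTiter-Glo luminescence, read 10 min after reagent addition, reports viability after a 72 hr compound exposure. Cells are an MV4-11 line made resistant to SYK inhibition, seeded at 500 per well onto compound-containing plates.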
Potency is the fitted concentration of half-maximal effect.

Row | SMILES | Potency [1] | Potency [2] | viability (% of control) [1] | viability, % of control [2]
1 | CC(=O)OC[C@]12C[C@H](OC(C)=O)C(C)=C[C@H]1O[C@@H]1[C@H](O)[C@@H](O)[C@@]2(C)[C@]12CO2 | inactive | inactive | – | –
2 | COC1CC(OC2CCC3(C=O)C(CCC4C3CCC3(C)C(C5=CC(=O)OC5)CCC43O)C2)OC(C)C1OC1OC(CO)C(O)C(O)C1O (stereo not drawn) | 0.0862 µM (active) | 0.0544 µM (active) | – | –
3 | CC(=O)O[C@H]1C[C@@H](C)O[C@H]2O[C@@H]3CC4CC[C@@H]5C(CC[C@]6(C)[C@@H](C7=CC(=O)OC7)CC[C@]56O)[C@@]4(C=O)C[C@H]3O[C@]21O (stereo partly drawn) | 0.0432 µM (active) | 0.0485 µM (active) | – | –
4 | Cc1ccc2c(c1)[C@H]1CN(C)CC[C@H]1N2C(=O)CSc1nnnn1-c1ccc(Cl)cc1 | inactive | inactive | – | –
5 | C=C1[C@@]23C(=O)O[C@H](C)[C@]24O[C@@]2(C(=C)[C@]5(C=CC(=O)OC5(C)C)CC[C@]32C)[C@H](O)[C@@]1(C)OC4=O | inactive | inactive | – | –
6 | C[C@@H]1O[C@@H](OC2CCC3(C=O)C(CCC4C3CCC3(C)C(C5=CC(=O)OC5)C(O)CC43O)C2)[C@H](O)[C@H](O)[C@H]1O[C@@H]1O[C@H](CO)[C@@H](O)[C@H](O)[C@H]1O (stereo partly drawn) | 2.17 µM (active) | 1.72 µM (active) | – | –
7 | CO[C@@H]1[C@H](O)[C@@H](O[C@@H]2C[C@H]3CC[C@@H]4C(CC[C@]5(C)[C@@H](C6=CC(=O)OC6)CC[C@]45O)[C@@]3(C)[C@H](O)C2)O[C@H](C)[C@@H]1O (stereo partly drawn) | 0.0632 µM (active) | 0.0282 µM (active) | – | –
8 | COc1cc(C(=O)O[C@H]2[C@@H]3C=CO[C@@H](O[C@@H]4O[C@H](CO)[C@@H](O)[C@H](O)[C@H]4O)[C@@H]3[C@@]3(CO)O[C@@H]23)ccc1O | inactive | inactive | – | –
9 | Fc1cc(F)c2c(c1)C1C=CCC1C(c1cccnc1)N2 (stereo not drawn) | 3.66 µM (active) | 2.91 µM (active) | – | –
10 | C[C@]12CC[C@@H](O)C[C@@H]1CC[C@@H]1[C@@H]2CC[C@]2(C)C(=O)[C@@H](Br)C[C@@H]12 | 16.4 µM (active) | 11.6 µM (active) | – | –
11 | CC(C)C(=O)O[C@H]1[C@@H]2[C@H](C)C(=O)O[C@@H]2C[C@@H](C)[C@@H]2C=CC(=O)[C@]21C | 3.6 µM (active) | 2.27 µM (active) | – | –
12 | CC[C@H](C)[C@H](NC(=O)[C@H]1CCCCN1C)C(=O)N(COC(=O)CC(C)C)[C@H](C[C@@H](OC(C)=O)c1nc(C(=O)N[C@@H](Cc2ccc(O)cc2)C[C@H](C)C(=O)O)cs1)C(C)C | 0.0004 µM (active) | 0.0004 µM (active) | – | –
13 | C=C(C)[C@@]12O[C@@H]1[C@@]1(C)C(=CC2=O)CC[C@@H](OC(C)=O)[C@@H]1C | 2.31 µM (active) | 2.31 µM (active) | – | –
14 | C[C@@H]1CCC/C=C/[C@H]2C[C@@H](O)C[C@@H]2[C@@H](O)/C=C/C(=O)O1 | 0.184 µM (active) | 0.146 µM (active) | – | –
15 | CCC(C)/C=C(C)/C=C/C1=CC2=C(Cl)C(=O)C(C)(OC(C)=O)C(=O)C2=CO1 (stereo not drawn) | inactive | 8.05 µM (active) | – | –
16 | COC1C(O)C(OC2CCC3(C=O)C(CCC4C3CCC3(C)C(C5=CC(=O)OC5)CCC43O)C2)OC(C)C1OC1OC(CO)C(O)C(O)C1O (stereo not drawn) | 0.153 µM (active) | 0.172 µM (active) | – | –
17 | CC(C)(O)/C=C/C(=O)[C@](C)(O)[C@H]1[C@H](O)C[C@@]2(C)[C@@H]3CC=C4[C@@H](C[C@H](O)C(=O)C4(C)C)[C@]3(C)C(=O)C[C@]12C | 0.317 µM (active) | 0.282 µM (active) | – | –
18 | CC1=CC(=O)[C@@H](O)[C@]2(C)C3[C@@H](O)[C@@H]4OC(=O)[C@@H]([C@H]4C)[C@]3(C)C(=O)C[C@@H]12 (stereo partly drawn) | 0.904 µM (active) | 1.01 µM (active) | – | –
19 | CN=C(NS(=O)(=O)c1ccc(Cl)cc1)N1C[C@H](c2ccccc2)C(c2ccc(Cl)cc2)=N1 | 20.6 µM (active) | 20.6 µM (active) | – | –
20 | CC(=O)O[C@H]1C[C@]2(O)[C@@H]3CC[C@@H]4C[C@@H](O)CC[C@]4(C)[C@H]3CC[C@]2(C)[C@H]1c1ccc(=O)oc1 | 0.0259 µM (active) | 0.0231 µM (active) | – | –
21 | CC[C@@H](C)[C@H]1C(=O)O[C@H](C(C)C)C(=O)N(C)[C@@H]([C@@H](C)CC)C(=O)O[C@H](C(C)C)C(=O)N(C)[C@@H]([C@H](C)CC)C(=O)O[C@H](C(C)C)C(=O)N1C | 1.22 µM (active) | 1.72 µM (active) | – | –
22 | C[C@@]12C[C@@H](c3ccoc3)OC(=O)C1CC[C@]1(C)[C@H]2[C@H]2C=C[C@]1(O)C(=O)O2 (stereo partly drawn) | inactive | inactive | – | –
23 | N#Cc1ccccc1-c1cc(-c2ccccn2)cn(-c2ccccc2)c1=O | inactive | inactive | – | –
24 | C[C@@H]1Cc2c(Cl)cc(C(=O)N[C@@H](Cc3ccccc3)C(=O)O)c(O)c2C(=O)O1 | 0.718 µM (active) | 0.286 µM (active) | – | –
25 | Cc1c(N2C(=O)[C@@H]3[C@H](O)CCN3C2=O)ccc(C#N)c1Cl | inactive | inactive | – | –
26 | CN1[C@H]2C[C@H](OC(=O)[C@H](CO)c3ccccc3)C[C@@H]1[C@@H](O)C2 | inactive | inactive | – | –
27 | COC1C(O)C(C)OC(OC2C(CO)O[C@@H](O[C@@H]3CC4CCC5C(CC[C@]6(C)[C@@H](C7=CC(=O)OC7)CC[C@]56O)[C@@]4(C)[C@H](O)C3)C(O)C2O)C1O (stereo partly drawn) | 0.385 µM (active) | 0.217 µM (active) | – | –

Row | SMILES | Potency [1] | Potency [2] | viability (% of control) [1] | viability, % of control [2]
28 | C=CCC1=C(C)C(OC(=O)C2C(C=C(C)C)C2(C)C)CC1=O (stereo not drawn) | 5.45 µM (active) | 9.69 µM (active) | – | –
29 | C[C@H](CCC(=O)O)C[C@H](C)C[C@H](C)C(=O)/C=C(\O)[C@H](C)C[C@H](C)C/C=C/[C@@H](C)[C@@H](O)[C@@H](C)[C@@H](O)C[C@@H]1CC[C@@](C)([C@H]2CC[C@@](C)([C@@H](C)O)O2)O1 | 2.52 µM (active) | 2.82 µM (active) | – | –
30 | CCS(=O)(=O)C(C)(C)S(=O)(=O)CC | inactive | inactive | – | –
31 | COC[C@@H]1OC(=O)c2coc3c2[C@]1(C)C1=C(C3=O)[C@H]2CC[C@H](O)[C@@]2(C)C[C@@H]1OC(C)=O | 8.2 µM (active) | 6.51 µM (active) | – | –
32 | C[C@@H]1C[C@@H](O)[C@]2(O)O[C@@H]3C[C@@]4(C=O)C(CC[C@@H]5C4CC[C@]4(C)[C@@](O)(C6=CC(=O)OC6)CC[C@]54O)C[C@H]3OC2O1 (stereo partly drawn) | 0.796 µM (active) | 0.709 µM (active) | – | –
33 | C[C@]12CC[C@H](O)CC1=CC[C@@H]1C2CC[C@]2(C)[C@@H](C3=CC(=O)OC3)CC[C@]12O (stereo partly drawn) | 11.4 µM (active) | 4.04 µM (active) | – | –
34 | C/C=C(\C)C(=O)OC1C(C)OC(OC2C(C)OC(OC3CCC4(C)C(=CCC5C4CCC4(C)C(C(C)OC6OC(COC7OC(CO)C(O)C(O)C7O)C(O)C(O)C6O)CCC54O)C3)CC2OC)C(O)C1OC (stereo not drawn) | – | – | 78.5% [at 9.25 µM] | 105% [at 9.25 µM]
35 | Oc1ccc2c3c1O[C@H]1[C@H](N(CCCl)CCCl)CC[C@@]4(O)[C@@H](C2)N(CC2CC2)CC[C@]314 | – | – | 89.3% [at 9.25 µM] | 83.4% [at 9.25 µM]
36 | COc1cc(O)c2c(c1)CCC[C@@H](O)[C@H](O)C(=O)/C=C\C[C@H](C)OC2=O | 1.8 µM (active) | 2.86 µM (active) | – | –
37 | C=C[C@H]1[C@H](O[C@@H]2O[C@H](CO)[C@@H](O)[C@H](O)[C@H]2O)OC=C2C(=O)OCC[C@H]21 | inactive | inactive | – | –
38 | COc1cccc(NCC(F)Cn2c3ccc(Br)cc3c3cc(Br)ccc32)c1 (stereo not drawn) | 2.06 µM (active) | 2.06 µM (active) | – | –
39 | N#CC(OC1OC(COC2OC(CO)C(O)C(O)C2O)C(O)C(O)C1O)c1ccccc1 (stereo not drawn) | inactive | inactive | – | –
40 | COC(=O)N1CCN(C(=O)Cc2ccc(Cl)c(Cl)c2)[C@@H](CN2CCCC2)C1 | inactive | inactive | – | –
41 | C1=C2CCCN[C@H]2[C@@H]2C[C@H]1[C@H]1CCCCN1C2 | inactive | inactive | – | –
42 | CCCN1CCO[C@H]2c3cc(O)ccc3OC[C@@H]21 | inactive | inactive | – | –
43 | C#C[C@]1(O)CC[C@H]2[C@@H]3CC[C@H]4Cc5nc6nc7ccccc7n6cc5C[C@]4(C)[C@H]3CC[C@@]21C | 9.2 µM (active) | 7.31 µM (active) | – | –
44 | COc1ccc(CCNCc2ccc(OC)c3ccccc23)cc1 | 9.2 µM (active) | 8.2 µM (active) | – | –
45 | CNC(=O)NC(O)C(Cl)(Cl)Cl (stereo not drawn) | inactive | inactive | – | –
46 | C[C@H]1O[C@@H](O[C@H]2C[C@@H](O)[C@]3(CO)C4C(CC[C@]3(O)C2)[C@@]2(O)CC[C@H](C3=CC(=O)OC3)[C@@]2(C)C[C@H]4O)[C@@H](O)[C@@H](O)[C@H]1O (stereo partly drawn) | 0.172 µM (active) | 0.122 µM (active) | – | –
47 | CC(=O)O[C@H]1CN2CCC1CC2 | inactive | inactive | – | –
48 | O=C(OC[C@H]1O[C@@H](Oc2ccc(O)cc2CO)[C@H](O)[C@@H](O)[C@@H]1O)c1ccccc1 | inactive | inactive | – | –
49 | CC(=O)OC12C(O)C(C)C3(O)C4C=C(C)C(=O)C4CC(CO)=CC3C1C2(C)C (stereo not drawn) | inactive | inactive | – | –
50 | C=C(CO)[C@@]12O[C@@H]1[C@@]1(C)C(=CC2=O)CC[C@@H](O)[C@@H]1C | 8.2 µM (active) | 5.17 µM (active) | – | –
51 | C=C(C)[C@@H]1[C@H]2OC(=O)[C@H]1[C@]1(O)C[C@H]3O[C@]34C(=O)O[C@H]2[C@]14C | inactive | inactive | – | –
52 | COC1CC(OC2CCC3(C=O)C(CCC4C3CCC3(C)C(C5=CC(=O)OC5)CCC43O)C2)OC(C)C1O (stereo not drawn) | 0.0893 µM (active) | 0.0709 µM (active) | – | –
53 | COC(=O)[C@@]1(C)C(=O)C=C[C@]2(C)c3c(O)cc(C(C)C)cc3[C@H](O)[C@@H](OC(C)=O)C12 (stereo partly drawn) | 11.2 µM (active) | 8.93 µM (active) | – | –
54 | COc1ccc2c(c1)/C(=C/c1cnc[nH]1)C(=O)N2 | 0.461 µM (active) | 1.64 µM (active) | – | –
